# From PubChem BioAssay
# The other results are listed elsewhere or left out. Values without a mark were called inactive. Active and inactive are the calls of the source.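 How the source made its calls, unless noted: active means activation above the mean of solvent-only control wells plus 3 SD, set per campaign (cut at about 130% in these data); inactive means the rest.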
# Tests used:
# [1] = potentiators of IFN-gamma STAT1 reporter activity – cell-based, HTS, luciferase reporter, confirmation (AID 1262;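 active means activation above a set limit carried over from the earlier primary STAT1 screen, cut at about 140% in these data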;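 further: simple ratio to median IFN-gamma plus DMSO wells so 0% means no light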); details: NIH 3T3 STAT1-luciferase reporter, IFN-gamma potentiation, luminescence; at 5.7 µM; active compounds read high; 100% = IFN-gamma EC80 alone, no compound
# [2] = enhancement of NF-kB transcriptional signalling – cell-based, HEK293T, luciferase luminescence, TNF-alpha, counter-screen for STAT1 activator project (AID 1306); details: HEK293T NF-kB luciferase reporter, TNF-alpha stimulated, at 5.7 µM, active compounds read high, 100% = TNF-alpha with vehicle only;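 further: TNF-alpha given at a submaximal dose yielding about 80% of full reporter signal; values are well signal over median control so 100% means no change and 0% no light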
# [3] = target: Signal transducer and activator of transcription 3 (Homo sapiens) (UniProt P40763); assay: enhancers of IL-6 STAT3 transcription – U3A cells, luciferase, luminescence, counter-screen for STAT1 activator project, confirmation (AID 1316;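 active means activation above the solvent-only control well mean plus 3 SD, set per plate batch, cut at about 110% in these data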;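 further: 0% = no luminescence and 100% = median IL-6 plus DMSO wells; higher means more STAT3 reporter activation so hits are non-selective activators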); details: U3A cells STAT3-luciferase reporter, IL-6, luminescence; at 5.7 µM; active compounds read high; 100 = IL-6 alone, no compound effect; cells lack STAT1
# [4] = system: DAF-12 nuclear receptor (Heterodera glycines), GAL4-LBD fusion; assay: hgDAF-12 GAL4 fusion reporter activation, retest – cell-based, luminescence, HEK293, GAL4-LBD fusion, confirmation (AID 743050;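 active means mean activation over triplicate wells above the hit cutoff derived from the earlier primary screen, cut at about 11% in these data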;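 further: 0% = DMSO low control and 100% = 2 mM sodium butyrate high control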); details: HEK293 GAL4-hgDAF12 luciferase reporter, agonist mode; at 6.8 µM; active compounds read high; percent of butyrate response
# [5] = target: Oxysterols receptor LXR-beta (Homo sapiens) (UniProt P55055); assay: nonspecific reporter activation via LXR – cell-based, luminescence, HEK293, H. glycines campaign, counter-screen for hgDAF-12 agonist project, confirmation (AID 743051;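 active means mean activation of the triplicate above a set limit carried over from the primary screen, none filed active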); details: HEK293 Gal4-LXR luciferase reporter, 24 h; at 6.8 µM; active compounds read high
# Oxysterols receptor LXR-beta (Homo sapiens), sequence (P55055 whole entry, looked up, the tested form may be a part): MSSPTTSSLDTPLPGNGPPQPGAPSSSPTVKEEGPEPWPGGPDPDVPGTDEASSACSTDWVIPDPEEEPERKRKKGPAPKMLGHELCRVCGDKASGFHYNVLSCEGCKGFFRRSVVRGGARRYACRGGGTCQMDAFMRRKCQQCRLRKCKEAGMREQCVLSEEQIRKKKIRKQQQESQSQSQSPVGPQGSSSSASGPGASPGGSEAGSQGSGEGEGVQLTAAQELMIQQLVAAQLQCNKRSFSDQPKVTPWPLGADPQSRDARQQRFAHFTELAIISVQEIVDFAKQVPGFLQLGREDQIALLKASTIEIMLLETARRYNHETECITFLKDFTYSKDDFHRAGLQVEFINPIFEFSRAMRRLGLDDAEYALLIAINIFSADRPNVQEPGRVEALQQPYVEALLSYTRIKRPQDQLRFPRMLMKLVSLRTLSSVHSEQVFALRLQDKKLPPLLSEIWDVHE
# [6] = target: Oxysterols receptor LXR-beta (Homo sapiens) (UniProt P55055); assay: nonspecific reporter activation via LXR – cell-based, luminescence, HEK293, H. contortus campaign, counter-screen for hcDAF-12 agonist project, confirmation (AID 743027;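 active means mean percent activation of the reporter above a cutoff set as the average over tested compounds plus their standard deviation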); details: HEK293 Gal4-LXR tk-luc reporter, 24 h, at 6.8 µM, active compounds read high, normalized: DMSO 0%, positive control 100%
# [7] = system: Nuclear hormone receptor DAF-12 (Haemonchus contortus); assay: hcDAF-12 luciferase reporter activation, retest – cell-based, luminescence, HEK293, lit1-tk-luc, triplicate, confirmation (AID 743032;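 active means mean activation across triplicate tests above the threshold derived from the earlier primary screen, cut at about 5.5% in these data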;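 further: 0% = DMSO only wells and 100% = 3 µM Δ7-dafachronic acid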); details: HEK293 hcDAF-12 lit1-tk-luc reporter, at 6.8 µM, active compounds read high, % of Δ7-dafachronic acid response
# [8] = reduced OD of T4-infected AddAB+ E. coli – absorbance, E. coli V3065, T4 phage, triplicate, AddAB inhibitor project, confirmation (AID 488942;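 active means mean inhibition above a set limit taken from the earlier primary screen, cut at about 13% in these data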;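 further: higher means less bacterial growth since AddAB block lets phage replicate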); details: E. coli V3065 expressing H. pylori AddAB, at 11.9 µM, active compounds read high, T4 phage with gene 2 nonsense mutations
# [9] = reduced OD of phage-infected RecBCD+ V66 E. coli – absorbance, mutant T4 phage, counter-screen for AddAB inhibitor project (AID 488955;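 active means mean inhibition above the mean of solvent-only control wells plus 3 SD, cut at about 4% in these data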;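 further: optical density read after an 18 h incubation at 37 °C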); details: OD growth, at 11.9 µM, active compounds read high
# [10] = bacterial growth inhibitors – absorbance, counter-screen for AddAB inhibitor project, confirmation (AID 488956; in the data active means inhibition above about 25%); details: bacterial viability, absorbance (AddAB counterscreen); at 11.9 µM; active compounds read high
# [11] = target: Sphingosine 1-phosphate receptor 4 (Homo sapiens) (UniProt O95977); assay: blockers of human S1P4 signalling – cell-based, confirmation (AID 1524; in the data active means inhibition above about 30%); details: S1P4-expressing cell line, antagonist mode, reporter read-out; at 4.98 µM; active compounds read high
# Sphingosine 1-phosphate receptor 4 (Homo sapiens), sequence (O95977 whole entry, looked up): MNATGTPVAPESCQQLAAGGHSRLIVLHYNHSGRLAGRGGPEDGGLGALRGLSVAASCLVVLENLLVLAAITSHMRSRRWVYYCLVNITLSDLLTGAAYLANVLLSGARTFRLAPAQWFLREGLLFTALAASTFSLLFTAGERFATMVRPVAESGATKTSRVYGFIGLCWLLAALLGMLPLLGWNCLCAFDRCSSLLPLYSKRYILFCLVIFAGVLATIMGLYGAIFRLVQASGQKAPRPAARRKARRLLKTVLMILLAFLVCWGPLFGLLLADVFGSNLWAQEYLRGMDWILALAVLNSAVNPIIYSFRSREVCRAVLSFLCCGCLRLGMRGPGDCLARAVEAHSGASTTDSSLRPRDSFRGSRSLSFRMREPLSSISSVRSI
# [12] = target: Sphingosine 1-phosphate receptor 1 (Homo sapiens) (UniProt P21453); assay: blockade of human S1P1 receptor – cell-based, counter-screen for S1P4 antagonist project (AID 1564; in the data active means inhibition above about 40%;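 further: receptor stimulated with S1P near its EC80; 0% = agonist stimulated wells and 100% = vehicle only wells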); details: cell-based S1P1 antagonist counterscreen, at 4.98 µM, active compounds read high
# Sphingosine 1-phosphate receptor 1 (Homo sapiens), sequence (P21453 whole entry, looked up): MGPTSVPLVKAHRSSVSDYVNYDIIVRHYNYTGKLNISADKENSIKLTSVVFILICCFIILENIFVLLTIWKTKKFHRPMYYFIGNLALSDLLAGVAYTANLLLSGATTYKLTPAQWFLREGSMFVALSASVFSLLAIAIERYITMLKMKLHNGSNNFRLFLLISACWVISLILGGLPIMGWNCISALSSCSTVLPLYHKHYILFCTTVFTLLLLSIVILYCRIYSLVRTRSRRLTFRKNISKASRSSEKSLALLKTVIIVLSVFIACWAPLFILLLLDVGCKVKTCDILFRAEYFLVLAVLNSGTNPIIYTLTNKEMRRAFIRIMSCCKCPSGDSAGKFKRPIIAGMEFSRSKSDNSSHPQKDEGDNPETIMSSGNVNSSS
# [13] = suppression of KLF5 promoter-driven luciferase – DLD-1 cells, luminescence, confirmation (AID 1834;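 active means inhibition above a set limit taken from the earlier primary screen, cut at about 63% in these data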;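 further: 0% = DMSO wells and 100% = LY294002 at 200 µM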); details: DLD-1 KLF5 promoter firefly luciferase reporter, at 4 µM, active compounds read high
# [14] = IEC-6 intestinal cell killing – luminescence, triplicate, cytotoxicity control for KLF5 inhibitor project (AID 1905; in the data active means inhibition above about 23%;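 further: cells exposed to compounds for 48 hours before viability read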); details: IEC-6 rat intestinal cells, viability luminescence; at 4 µM; active compounds read high
# [15] = target: Insulin-degrading enzyme (Homo sapiens) (UniProt P14735); assay: cellular IDE Abeta-cleavage inhibition – fluorescence polarization, HEK cells, FAbetaB substrate, confirmation (AID 435028;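 active means mean inhibition across triplicate wells above the cutoff set by the earlier primary insulin-degrading enzyme screen, cut at about 16% in these data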;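 further: 0% = DMSO wells and 100% = 60 µM reference IDE inhibitor Ii1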); details: at 5.59 µM, active compounds read high
# Insulin-degrading enzyme (Homo sapiens), sequence (P14735 whole entry, looked up): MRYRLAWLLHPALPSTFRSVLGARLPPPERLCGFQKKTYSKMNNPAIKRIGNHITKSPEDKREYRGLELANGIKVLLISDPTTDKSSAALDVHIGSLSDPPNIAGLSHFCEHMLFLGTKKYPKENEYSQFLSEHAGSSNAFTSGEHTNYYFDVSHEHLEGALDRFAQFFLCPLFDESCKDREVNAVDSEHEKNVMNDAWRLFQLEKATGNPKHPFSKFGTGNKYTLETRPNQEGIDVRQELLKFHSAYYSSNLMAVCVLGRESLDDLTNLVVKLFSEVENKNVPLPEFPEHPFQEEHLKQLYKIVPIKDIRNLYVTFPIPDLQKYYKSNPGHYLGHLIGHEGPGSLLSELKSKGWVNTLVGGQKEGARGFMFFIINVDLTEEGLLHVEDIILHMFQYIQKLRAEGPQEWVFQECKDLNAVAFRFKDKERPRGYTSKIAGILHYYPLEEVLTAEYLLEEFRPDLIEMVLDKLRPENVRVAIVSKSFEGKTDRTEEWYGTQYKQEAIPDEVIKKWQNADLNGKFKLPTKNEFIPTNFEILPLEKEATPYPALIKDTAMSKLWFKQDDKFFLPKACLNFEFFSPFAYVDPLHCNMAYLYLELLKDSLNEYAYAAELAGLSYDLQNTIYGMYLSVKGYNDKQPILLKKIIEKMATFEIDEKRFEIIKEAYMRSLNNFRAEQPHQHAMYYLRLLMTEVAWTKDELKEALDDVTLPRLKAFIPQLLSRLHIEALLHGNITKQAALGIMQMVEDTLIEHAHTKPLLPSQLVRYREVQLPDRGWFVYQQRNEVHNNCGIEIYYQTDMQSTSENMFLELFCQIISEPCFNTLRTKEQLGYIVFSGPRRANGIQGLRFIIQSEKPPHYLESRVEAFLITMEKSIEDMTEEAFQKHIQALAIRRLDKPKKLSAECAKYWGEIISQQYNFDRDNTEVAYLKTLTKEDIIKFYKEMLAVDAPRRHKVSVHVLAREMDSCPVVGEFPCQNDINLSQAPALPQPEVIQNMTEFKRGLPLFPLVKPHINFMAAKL
# [16] = HEK cell viability loss – luminescence, cytotoxicity control for IDE inhibitor project (AID 449730; in the data active means inhibition above about 22%;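 further: 0% = vehicle wells and 100% = reference cytotoxic drug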); details: HEK293 cytotoxicity, ATP luminescence; at 5.59 µM; active compounds read high
compound,measurement,setting,value
COc1ccc(-c2csc(-c3cccs3)n2)cc1OC,activation (% of control),[1],179% (active)
same,activation (% of control),[2],136% (active)
same,activation (% of control),[3],114% (active)
same,activation,[4],9.44%
same,activation,[5],0.79%
Cc1[nH]n(-c2ccccc2)c(=O)c1/C=N/NC(=O)c1ccoc1C,activation (% of control),[1],120%
same,activation (% of control),[2],117%
same,activation (% of control),[3],108%
Cc1cccc(NC(=O)Nc2ccc3c(c2)OCO3)n1,activation (% of control),[1],192% (active)
same,activation (% of control),[2],133% (active)
same,activation (% of control),[3],121% (active)
same,activation,[6],0.92%
same,activation,[7],4.11%
same,activation,[4],18.4% (active)
same,activation,[5],0.79%
NC(=O)Cc1ccc2sc(-c3ccccc3)nc2c1,activation (% of control),[1],203% (active)
same,activation (% of control),[2],126%
same,activation (% of control),[3],108%
same,activation,[4],17.4% (active)
same,activation,[5],0.66%
Cc1cc(Cl)ccc1OCc1nc(-c2ccncc2)no1,activation (% of control),[1],165% (active)
same,activation (% of control),[2],138% (active)
same,activation (% of control),[3],106%
same,activation,[4],15.6% (active)
same,activation,[5],0.57%
Clc1ccc(Nc2nc(-c3cccs3)cs2)nc1,activation (% of control),[1],289% (active)
same,activation (% of control),[2],149% (active)
same,activation (% of control),[3],133% (active)
same,activation,[6],2.13%
same,activation,[7],13.6% (active)
same,activation,[4],13.1% (active)
same,activation,[5],0.65%
Cc1noc(C)c1/C=N/Nc1ccc2ccccc2n1,activation (% of control),[1],235% (active)
same,activation (% of control),[2],141% (active)
same,activation (% of control),[3],149% (active)
same,activation,[6],1.54%
same,activation,[7],15.2% (active)
CC(C)c1ccc(NC(=O)NC2CCCCC2)cc1,activation (% of control),[1],191% (active)
same,activation (% of control),[2],128%
same,activation (% of control),[3],129% (active)
OCCCN1c2ccccc2Nc2nnc(-c3ccccc3)cc21,activation (% of control),[1],177% (active)
same,activation (% of control),[2],132%
same,activation (% of control),[3],102%
CC(=O)Nc1cccc(-c2cnc3ccccc3n2)c1,activation (% of control),[1],165% (active)
same,activation (% of control),[2],126%
same,activation (% of control),[3],101%
COc1ccc2oc(-c3cccc(NC(=O)CSc4ccc(Cl)cc4)c3)nc2c1,activation (% of control),[1],216% (active)
same,activation (% of control),[2],140% (active)
same,activation (% of control),[3],100%
Cc1cccc(-n2c(O)c(C=Nc3ccccc3N)c(=O)[nH]c2=O)c1,activation (% of control),[1],127%
same,activation (% of control),[2],118%
same,activation (% of control),[3],103%
same,activation,[4],8.36%
same,activation,[5],0.33%
Cc1cc2nc(SCCN3CCOCC3)[nH]c2cc1C,activation (% of control),[1],157% (active)
same,activation (% of control),[2],119%
same,activation (% of control),[3],121% (active)
COc1ccc(-n2nnnc2-c2nc3ccccc3s2)cc1,activation (% of control),[1],214% (active)
same,activation (% of control),[2],117%
same,activation (% of control),[3],111% (active)
same,activation,[6],1.88%
same,activation,[7],12.8% (active)
CCn1c(/C=C/c2ccc([N+](=O)[O-])o2)nc2ccccc2c1=O,activation (% of control),[1],125%
same,activation (% of control),[2],156% (active)
same,activation (% of control),[3],102%
same,inhibition,[8],92.8% (active)
same,inhibition,[9],12.8% (active)
same,inhibition,[10],42.1% (active)
COc1ccccc1-c1cc(C(=O)N2CCCCC2)no1,activation (% of control),[1],204% (active)
same,activation (% of control),[2],137% (active)
same,activation (% of control),[3],116% (active)
CC(=O)Nc1cccc(-c2csc(Nc3cccc(C)n3)n2)c1,activation (% of control),[1],241% (active)
same,activation (% of control),[2],144% (active)
same,activation (% of control),[3],106%
same,activation,[6],1.08%
same,activation,[7],3.26%
same,activation,[4],19% (active)
same,activation,[5],1.17%
Cc1ccccc1Nc1nc(N)nc(CSc2ccccc2)n1,activation (% of control),[1],220% (active)
same,activation (% of control),[2],126%
same,activation (% of control),[3],127% (active)
same,activation,[6],1.61%
same,activation,[7],8.23% (active)
same,activation,[4],17.7% (active)
same,activation,[5],0.84%
COc1ccc(NC(=O)/C(Cl)=C(/Cl)S(=O)Cc2ccc(C)cc2)cn1 (configuration not stated),activation (% of control),[1],324% (active)
same,activation (% of control),[2],51.5%
same,activation (% of control),[3],103%
same,inhibition,[11],121% (active)
same,inhibition,[12],117% (active)
same,inhibition,[13],109% (active)
same,inhibition,[14],87% (active)
COc1ccc(-c2csc(Cc3nc(O)cs3)n2)cc1,activation (% of control),[1],265% (active)
same,activation (% of control),[2],150% (active)
same,activation (% of control),[3],124% (active)
same,activation,[6],1.22%
same,activation,[7],7.02% (active)
O=C(NCCCn1ccnc1)c1cc(-c2ccccc2)on1,activation (% of control),[1],173% (active)
same,activation (% of control),[2],165% (active)
same,activation (% of control),[3],132% (active)
same,activation,[4],57.6% (active)
same,activation,[5],0.27%
Nc1ncc(-c2cc3ccccc3oc2=O)s1,activation (% of control),[1],184% (active)
same,activation (% of control),[2],124%
same,activation (% of control),[3],110%
Cc1ccc(NC(=O)c2csc3c2CCCC3)cc1,activation (% of control),[1],202% (active)
same,activation (% of control),[2],140% (active)
same,activation (% of control),[3],111% (active)
same,activation,[6],1.06%
same,activation,[7],6.25% (active)
same,activation,[4],17.6% (active)
same,activation,[5],0.8%
CCc1ccc(NC2Nc3cc(C)nn3S2)cc1 (configuration not stated),activation (% of control),[1],206% (active)
same,activation (% of control),[2],141% (active)
same,activation (% of control),[3],126% (active)
same,activation,[4],18.8% (active)
same,activation,[5],0.76%
CN1C(=O)/C(=C/C=C2\SCCN2C)OC1=S,activation (% of control),[1],175% (active)
same,activation (% of control),[2],132%
same,activation (% of control),[3],118% (active)
same,inhibition,[15],86.5% (active)
same,inhibition,[16],9.01%
